# Test results published in PubChem BioAssay AID720486 (Milwaukee Institute for Drug Discovery, 2013).
# This is one part of the list. A number with no mark means an inactive call.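 Rule for the calls: active = inhibition of at least 50%; inactive = the rest.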
# Target: Single-stranded DNA-binding protein (Escherichia coli (strain K12)) (UniProt P0AGE0)
# Test: disruption of SSB binding to ssDNA – biochemical, fluorescence polarization, selected ChemBridge compounds, counter-screen for HCV NS3 helicase inhibitor project (AID 720486);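 note: displacers lower Cy5 polarization so higher inhibition means more SSB displaced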
# Details: E. coli SSB binding Cy5-dT15, fluorescence polarization; at 100 µM; active compounds read high
# Chain of Single-stranded DNA-binding protein (Escherichia coli (strain K12)) (P0AGE0 whole entry, looked up): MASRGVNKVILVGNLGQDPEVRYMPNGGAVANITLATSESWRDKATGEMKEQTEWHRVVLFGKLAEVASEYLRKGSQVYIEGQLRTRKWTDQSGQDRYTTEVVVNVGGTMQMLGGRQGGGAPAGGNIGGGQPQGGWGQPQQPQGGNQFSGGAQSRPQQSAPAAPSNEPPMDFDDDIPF
smiles,measurement,value
CCOc1cc(C=C2C(=O)NC(=O)NC2=O)cc(Br)c1OCCOc1ccccc1C,inhibition,36.9%
